This is an account of results in PubChem BioAssay (NCI).

Molecules are shown by their SMILES. This is part of a sample that, as a whole, favours compounds with a hit. Of some 83,000 tested, about 20% had one in any assay.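 Method: cells in 96-well plates; compound added at one concentration; 48 h incubation; percent growth measured; values under 10 scored active.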 A number with no mark means an inactive call. Activity calls are given as the source filed them.

For this test, the system named is HL-60(TB) leukemia. Description: NCI-60 one-dose screen, 48 h (100 = growth as untreated, 0 = no growth, -100 = all killed). The settings on record: 10 µM unless noted.

Consider `COc1cc2nc(SCc3ccccc3)n(-c3ccc(Cl)cc3)c(=O)c2cc1OC`, for which the growth was 34.8%.
The figure for `O=C1CCC(N2Cc3cc(NC(=O)COc4ccccc4)ccc3C2=O)C(=O)N1` (configuration not stated) is 6.3% (active).
`O=c1cc(-c2ccccc2)oc2cc(OCCCNCc3ccccc3)cc(O)c12`: the growth was -46.3% (active).
The figure for `Cc1ccc(N=Nc2c(N)nn3c(-c4cc5ccccc5oc4=O)ccnc23)cc1` is 36.4%; for `O=C(N/N=C/c1ccc(-c2cccc([N+](=O)[O-])c2)o1)c1[nH]c2ccc(Br)cc2c1-c1ccccc1` it is -36.5% (active).
Next, `COc1ccc(/C=C/C(=O)c2ccc(OC)c(S(N)(=O)=O)c2)c(C(F)(F)F)c1`: 3.73% (active).
Take `O=C(Nc1nc2ccc([N+](=O)[O-])cc2s1)Nc1ccccc1I`: the growth was -1.54% (active).
Consider `COc1ccc(C2N(c3ccc(Br)cc3)N=C(C(C)=O)N2[C@H]2[C@H](OC(C)=O)O[C@H](COC(C)=O)[C@@H](OC(C)=O)[C@@H]2OC(C)=O)cc1` (some centres not stated), for which the growth was 23.7%.
The figure for `Cc1ccc(C(C)C)cc1Oc1cccc(-c2c(-c3ccc(C(F)(F)F)cc3)ncn2C2CCNCC2)n1` is -83.1% (active); for `CCCCSc1nc(Nc2ccc(/C(C)=N/NC(N)=S)cc2)c(C#N)c(-c2ccccc2)n1` it is 79.3%.
As for `Nc1nnc(-c2c[nH]c3ccc(Br)cc23)c(-c2c[nH]c3ncc(Br)cc23)n1`, the growth is 23.1%.
Next, `O=C1Nc2cc(-c3ccc(NS(=O)(=O)c4ccc([N+](=O)[O-])cc4)cc3)ccc2/C1=C/c1ccc[nH]1`: 13.7%.
